system: Plasmodium falciparum; assay: GSK_TCMDC: Inhibition of Plasmodium falciparum Dd2 in whole red blood cells, using parasite LDH activity as an index of growth. Test compounds present at 2uM; type: functional

Structure (SMILES)	Inhibition
COc1cc2nc(Nc3ccc4c(ccn4Cc4ccccc4)c3)nc(Nc3ccc4c(ccn4Cc4ccccc4)c3)c2cc1OC	80%
Cl.O=C(CNC1=NCCN1)Nc1ccc(NC(=O)Nc2ccc(NC(=O)CNC3=NCCN3)cc2)cc1	75%
CC(C)(C)c1ccc(CN(C[C@@H](O)CNS(=O)(=O)c2cc(Cl)cc(Cl)c2)C(C)(C)C)cc1.Cl	94%
COc1ccc2nc(-c3cc(-c4ccc(NC(C)=O)cc4)cnc3N)[nH]c2c1	73%
Cc1nc(N)nc(N)c1-c1ccc(Cl)cc1	0%
O=C(c1cnn(-c2ccccc2)c1C(F)(F)F)N1CCN(c2ccnc3cc(Cl)ccc23)CC1	94%
O=C(Nc1ccc(F)cc1F)NC1CCN(c2ccnc3cc(Cl)ccc23)C1.O=C(O)C(F)(F)F (stereo unspecified)	82%
FC(F)(F)c1ccc2[nH]c(-c3ccc(-c4cccc(CNCc5cnn(-c6ccccc6)n5)c4)s3)nc2c1.O=C(O)C(F)(F)F	91%
O=C(Nc1ccc(-c2nc3ccccc3[nH]2)cc1)C1CCN(Cc2ccccc2)CC1	82%
O=C(O)C(F)(F)F.Oc1ccc(CCNc2nc(NCc3ccccc3-c3ccc(C(F)(F)F)cc3)nc(NC3CCNCC3)n2)cc1	2%
CON=Cc1sc(CNCCCN=c2cc(O)c3ccccc3[nH]2)c(C)c1Br.Cl	63%

From ChEMBL document CHEMBL1157539, “Thousands of chemical starting points for antimalarial lead identification” (Nature, 2010)
